These results are taken from PubChem BioAssay (Tox21).

Records with an inconclusive call do not appear. A call without a number means that no potency is given here. Unmarked numbers belong to inactive results. The source made the active and inactive calls. Calls follow the shape of the dose curve; as a rule, active = well fitted cell-killing curve with a large enough effect in the repeat runs; inconclusive = weak or mixed curves, or effect the other way; inactive = flat fitted curve, though single readings scatter.

The experiment in a line: qHTS assay to identify small molecule antagonists of the estrogen receptor alpha (ER-alpha) signaling pathway using the BG1 cell line in the presence of 0.1 nM 17-beta-estradiol - cell viability counter screen (AID 1259241). Also: nearly all actives have a fitted effect of over 40% in size. The settings on record: VM7Luc4E2 (BG1) viability, CellTiter-Fluor protease, 22 h, 0.1 nM estradiol agonist added; series mostly up to 92.4 µM. A digest of the protocol: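 Live-cell protease activity (CellTiter-Fluor fluorescence, 30 min) was read in the same wells after VM7Luc4E2 cells had been exposed to compounds with 0.1 nM 17beta-estradiol for 22 hr at 37C.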
(In qHTS, concentration-response curves come from the screen itself.)
Take `O=c1oc2c(O)c(O)cc3c(=O)oc4c(O)c(O)cc1c4c23`: the activity change, negative = cytotoxicity is 3.69% [at 19 µM].

As for `Cc1cc(S(=O)(=O)O)c(N)cc1Cl`, the Potency result is “inactive”.

Turning to `O=c1[nH]c(=O)n([C@H]2C[C@H](O)[C@@H](CO)O2)cc1C(F)(F)F`, the Potency entry was “inactive”.

For `CC1=C2[C@H](/C=C(\C)C(=O)O)CC[C@@H](C)[C@H]2CC1`, the Potency entry was “inactive”.

Turning to `Nc1cccc(S(=O)(=O)O)c1`, the Potency entry is “inactive”.

`FC(F)(F)C(F)(F)C(F)(F)C(F)(F)C(F)(F)C(F)(F)C(F)(F)C(F)(F)Br`: the Potency result is “inactive”.

`N#CSCC(=O)O`: the Potency entry is “inactive”.

On to `CC(=O)O[C@H]1CC[C@@]2(C)C(=CC[C@@H]3[C@@H]2CC[C@]2(C)C(C(C)=O)=CC[C@@H]32)C1`, for which the Potency entry was “inactive”.

Regarding `CCCC(CCC)(C(=O)OCC)C(=O)OCC`, the Potency result is “inactive”.

Consider `CC(Oc1c(Cl)cccc1Cl)C1=NCCN1` (centres undefined), for which the Potency result is “inactive”.

Turning to `CC1=C(CC(=O)O)c2cc(F)ccc2/C1=C\c1ccc(S(C)(=O)=O)cc1`, the Potency entry was “inactive”.

In the case of `OCCN(CCO)c1ccccc1`, the Potency entry was “inactive”.

In the case of `CCN(CC)CC1CCCCN1CC(=O)N1c2ccccc2C(=O)Nc2cccnc21` (centres undefined), the Potency result was “inactive”.

As for `COC(C)CCO` (centres undefined), the Potency result is “inactive”.

Consider `COC(=O)C(C)O` (centres undefined), for which the Potency result was “inactive”.

On to `O=Cc1ccc(O)c(O)c1O`, for which the Potency result was “inactive”.

Consider `CN1CCN(N)CC1`, for which the Potency entry is “inactive”.

Take `CN1CCN(C2=Nc3cc(F)ccc3Cc3ccccc32)CC1`: the Potency result is “inactive”.

As for `CC1(O)CSC(C)(O)CS1` (centres undefined), the Potency entry is “inactive”.
